# Most compounds without a hit are left out; they make up all but 3.7% or so of the library.
# Wnt act: Wnt/beta-catenin pathway activators, primary screen, cell-based, plate reader, single point | Wnt/beta-catenin reporter cell assay, activator | activation, % at 9.35 µM | hit rate 1.2% among 300,000 | AID 743398, 2014; in the data active = activation above about 30%, passing the limit was not always enough; inconclusive = no clear call, values can overlap the other calls;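 note: 0% = neutral control wells and 100% = positive control wells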
# esBAF inh: Bmi1 luciferase reporter increase in mESCs, primary screen, esBAF inhibitor project, mouse ES cells, Bmi1 luciferase knock-in, single point. 24 h; 100% = twice the neutral-well signal. hit rate 2% among 350,000. reporter increase, % at 12.5 µM; in the data active = activation above about 40%; inconclusive = no clear call, values can overlap the other calls;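 note: 0% = median of the plate's neutral control wells and 100% = double that signal; a rise in the Bmi1 reporter signal indicates esBAF inhibition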
# MITF TRPM1 HTS: activators of MITF-driven TRPM1 promoter reporter, primary screen, cell-based, SK-MEL-5, luciferase, single point; SK-MEL-5 TRPM1-promoter luciferase, 24 h; % of positive control, neutral wells = 0; activation, % at 12.5 µM; hit rate 0.75% among 300,000; AID 588334, 2011;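 active = mean activation of at least 80% with every replicate also reaching 80%; inconclusive = mean reaches 80% but some replicate falls short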;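 note: 0% = neutral control wells and 100% = parthenolide positive control wells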
# MLL AF4-AF9 inh: inhibitors of AF4 peptide binding to AF9, primary screen, biochemical, AlphaScreen, biotin-AF4 peptide, FLAG-AF9, single point. AID 651704, 2012. inhibition, % at 10 µM. hit rate 0.47% among 350,000;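 active = every replicate reaching a set inhibition limit, whatever the replicate mean, cut at about 25% in these data; inconclusive = mean inhibition reaches that limit but some replicates miss it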;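 note: 0% = plate neutral control median and 100% = total signal loss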
# Target sequence (P42568 whole entry, looked up): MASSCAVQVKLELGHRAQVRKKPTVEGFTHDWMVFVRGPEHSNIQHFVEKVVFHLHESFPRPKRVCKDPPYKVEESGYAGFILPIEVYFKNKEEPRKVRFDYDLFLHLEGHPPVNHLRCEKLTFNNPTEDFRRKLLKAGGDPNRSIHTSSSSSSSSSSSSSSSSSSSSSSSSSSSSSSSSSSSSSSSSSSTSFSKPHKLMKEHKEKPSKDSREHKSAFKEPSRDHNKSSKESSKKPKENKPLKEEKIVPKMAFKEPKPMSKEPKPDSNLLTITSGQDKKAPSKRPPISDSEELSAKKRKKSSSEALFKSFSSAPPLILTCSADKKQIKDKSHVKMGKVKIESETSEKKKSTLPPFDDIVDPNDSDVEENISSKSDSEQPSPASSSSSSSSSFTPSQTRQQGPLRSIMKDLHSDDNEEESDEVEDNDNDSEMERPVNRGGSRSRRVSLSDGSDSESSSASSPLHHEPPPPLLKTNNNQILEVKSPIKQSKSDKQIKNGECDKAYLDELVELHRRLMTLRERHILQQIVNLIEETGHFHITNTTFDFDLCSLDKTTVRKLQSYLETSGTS
# Ecoli rRNA inh: reduced GFP signal of wild-type E. coli, primary screen, bacterial rRNA inhibitor project, GFP/RFP fluorescence, OD600, single point | AID 720706, 2013 | E. coli WT GFP vs humanized-ribosome RFP mutants, 24 h; stronger effect = lower value; DMSO median 0, no signal -100 | GFP signal change (wild-type ribosome), % (no concentration beside the values) | hit rate 1.6% among 350,000;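 active = significant combined selectivity score with lowered wild-type GFP, culture density cut under 30%, mutant RFP and density less affected; inactive = any of these conditions unmet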
# The depositor's hits bear a star; ? = inconclusive; . = no result shown.
SMILES,Wnt act,esBAF inh,MITF TRPM1 HTS,MLL AF4-AF9 inh,Ecoli rRNA inh
COC(=O)c1ccc(NC(=O)c2cc3sccc3n2C)cc1,19,55*,30,.,.
O=C(Nc1cccc(Cl)c1Cl)C1CCCC1,1,2,.,1,12
Cn1c(=O)c2cc(NC(=S)NCc3ccccc3F)ccc2n1Cc1ccccc1,1,-5,.,-2,4
Cc1cnn(C(=O)Cn2nc(C(F)F)c(Br)c2C)c1,1,.,4,-9,6
Cc1c(C(=O)/C=C/N(C)C)nnn1-c1ccc(F)c(Cl)c1,22,.,.,0,8
COc1ccc(Cl)cc1NC(=O)CNc1ccccc1CN(C)C1CCCCC1,-2,.,-7,10,-34*
O=C1C(C=NCc2ccccn2)=C(O)c2ccccc21,-2,73*,50,-24,5
C#CCN1C(=O)S/C(=C\c2ccc(N3CCOCC3)cc2C)C1=O,56*,.,72,.,.
Cc1ccc2c(C)c(C(=O)NCc3ccc(S(N)(=O)=O)cc3)oc2c1C,-2,.,-3,-16,13
COc1ccc(CN2C(=NC(=O)c3ccccc3)SC3CS(=O)(=O)CC32)cc1OC (stereo not drawn),-2,-6,-8,-1,0
C[C@@H]1CN([C@H](C)CO)S(=O)(=O)c2ccc(Br)cc2O[C@@H]1CN(C)C(=O)C1CCC1,.,.,.,.,-5
COC(=O)c1ccccc1NC(=S)NC(=O)c1ccccc1C,.,-6,-5,.,.
CN(CC(=O)Nc1ccccc1Cl)C(=O)c1cccc(S(=O)(=O)N2CCN(c3ccc(F)cc3)CC2)c1,-6,-11,-27,3,-25*
CSc1cccc(NC(=O)CN(C)S(=O)(=O)c2ccccc2)c1,-1,1,11,-12,-13
NC(=O)c1ccc(NC(=O)CSc2nnc(C3CC3)n2C2CC2)cc1,-1,.,6,0,.
CC(=O)c1cccc(OCc2cc(C(=O)N3C[C@@H](C)O[C@@H](C)C3)no2)c1,21,65*,69,5,15
O=c1cc(-c2cccc(F)c2)oc2ccccc12,-1,51*,30,-7,-16
Nc1ccc(CSc2ccccc2)cc1,-7,54*,28,8,-8
Cc1cc(S(=O)(=O)N(Cc2ccc(C(C)C)cc2)CC2CCCO2)ccc1-n1cnnn1 (stereo not drawn),.,0,-4,.,-21*
Nc1ccc2c(c1)C(=O)C(=O)c1ccccc1-2,.,.,-106,.,.
Cc1ccc(-c2csc(C(C#N)=C3CCCC3)n2)cc1,23,49*,98*,.,.
Cc1cccc(NC(=O)c2cccnc2)c1C,-2,1,7,1,25
Cc1ccccc1N1CCN(S(=O)(=O)c2cccs2)CC1,0,.,2,-1,-31
O=C(NC(=S)Nc1cc(C(F)(F)F)ccc1N1CCOCC1)c1ccco1,-1,.,.,4,2
COC(=O)C1=C(Nc2ccccc2NC(=O)c2ccccc2C(=O)O)CSC1,41*,26,-6,.,9
SMILES,Wnt act,esBAF inh,MITF TRPM1 HTS,MLL AF4-AF9 inh,Ecoli rRNA inh
Cc1sc2nc(CN(C(=O)NCc3ccccc3)C3CCCC3)[nH]c(=O)c2c1C,-1,1,5,12,4
COc1ccc(NC(=O)CCN2CCN(c3ccc(F)cc3)CC2)cc1,1,5,10,0,13
CCCc1c(C(=O)NNc2ccc(C)cc2)cnn1-c1ccccc1,-8,.,.,5,.
O=C(Nc1ccc(S(=O)(=O)N2CCCC2)cc1)c1ccc(OCC2CCCO2)cc1 (stereo not drawn),-1,0,-14,-2,-20*
NS(=O)(=O)c1ccc(NC(=O)COC(=O)/C(=C/c2cccs2)c2cccs2)cc1,-1,.,11,4,-18*
CCn1c2ccccc2c2cc(/C=N/n3c(-c4cc(C)[nH]n4)n[nH]c3=S)ccc21,3,.,.,.,-31*
COc1ccc(CCN2C(=O)CC(C(N)=O)SC2=Nc2ccccc2)cc1 (stereo not drawn),2,-7,.,3,-27*
O=C(O)CC(c1ccc(Cl)cc1)N1Cc2ccccc2C1=O (stereo not drawn),-1,-10,-4,-3,5
O=C1C2ON(c3ccccc3)C(c3cccnc3)C2C(=O)N1c1ccc(Cl)c(Cl)c1 (stereo not drawn),.,1,4,.,.
Cc1ccc(NC(=O)c2nc3nccc(C)n3n2)cc1S(=O)(=O)N1CCCCC1,-1,45*,40,-3,-8
COCCNC(=O)C(=O)Nc1ccc(Br)cc1,.,49*,27,.,.
Brc1cccc(-c2nc(-c3ccncc3)no2)c1,-3,57*,69,.,.
O=C(NNC(=O)c1ccc(NC(=O)c2ccccc2)cc1)c1ccc(F)cc1,-1,-6,-8,-19,3
Cc1cccc(N/C=C/C(=O)c2ccc(Cl)cc2)c1,49*,41,72,0,22
c1ccc(N2CCN(c3nc4cc5c(cc4s3)OCCO5)CC2)cc1,?,48*,.,.,.
CC(=O)c1ccc(NC(=O)c2ccc3snnc3c2)cc1,14,63*,85*,0,3
COc1ccc(Nc2nc3cc(-c4sccc4C)sc3c(=O)n2C)cc1OC,-3,7,.,5,1
CCCc1ncc(CN2CCCC(C(=O)Nc3ccc(-c4cccc(OC)c4)cc3)C2)cn1 (stereo not drawn),2,20,-2,-6,-5
O=C(NC(=S)Nc1ccccn1)c1ccc([N+](=O)[O-])cc1,.,77*,78,.,.
OCc1ccccc1OCCCOc1cccc2cccnc12,9,44*,53,-4,-9
CN1C(=O)CSc2ccc(NC(=O)N3CCc4ccccc43)cc21,29,94*,70,?,-24
COc1cc(SC)ccc1C(=O)Nc1ccccc1,34*,?,.,.,.
Nc1c(C(=O)Nc2ccc3c(c2)OCCO3)nnn1Cc1cccc(Br)c1,42*,55*,102*,4,-26
CCc1nnc(NC(=O)C23CC4CC(CC(C4)C2)C3)s1,17,56*,70,0,-2
COc1cc(-c2noc(-c3cccc(Cl)c3)n2)cc(OC)c1OC,-4,3,.,.,.
CCCCc1nc2cc(C(=O)N3CCC(OCCOC)CC3)ccc2o1,4,24,26,-2,14

# Screens from PubChem BioAssay.
